Compound activity deposited in PubChem BioAssay by Broad Institute.
Rows were chosen to be rich in hits. Some 2.1% of all compounds tested hit in one or more screens of this group.
aSyn UTR inh: MLPCN primary screen, SNCA 5' untranslated region | hit rate 0.82% among 300,000 | alpha-synuclein 5'UTR reporter, inhibitor activity | AID 1813, 2009 | inhibition, % (tested at 7.5 µM); in the data active = inhibition above about 60%; inconclusive = no clear call, values can overlap the other calls;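 note: H4 neuroglioblastoma cells stably carrying SNCA 5'UTR luciferase fusion; 0% = DMSO wells and 100% = positive control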
MITF TRPM1 inh: inhibitors of MITF-dependent TRPM1 promoter reporter, primary screen, cell-based, SK-MEL-5, single point, luciferase. SK-MEL-5 TRPM1 promoter luciferase, 24 h. inhibition, % at 12.5 µM. hit rate 0.83% among 330,000. AID 488899, 2010;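 active = mean inhibition across replicates of 60% or more, whatever share of single replicates reaches that level; inconclusive = some that reach 60%, reason not given; inactive = mean inhibition across replicates below 60%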
LMP1 NFkB inh: EBV LMP1-driven NF-kappaB luciferase reporter inhibitors, primary screen, cell-based, luminescence, single point; hit rate 0.69% among 350,000; LMP1-induced NF-kappaB luciferase reporter cells; inhibition, % at 12.5 µM; AID 504558, 2011; in the data active = inhibition above about 41%; inconclusive = no clear call, values can overlap the other calls;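 note: 0% = neutral control wells and 100% = reference inhibitor control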
PAX8 inh HTS: inhibitors of PAX8-driven TPO luciferase reporter, primary screen, RMG-I cells, single concentration; SteadyGlo, 24 h; inhibition, % at 12.6 µM; hit rate 1.2% among 360,000; AID 652154, 2013;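 active = mean replicate inhibition at least 60% with every replicate also reaching 60%; inconclusive = only one of the two criteria is met; inactive = mean below 60% and not all replicates reaching 60%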;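 note: luciferase light reporting Pax8 driven TPO promoter activity; plate controls were median of neutral control wells for no effect and mitoxantrone controls for full effect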
Shn3 inh set2: reduction of Shn3 3'UTR firefly luciferase signal, primary screen, Schnurri-3 inhibitor project, cell-based, Clone20 osteoblasts, set 2; Clone20 osteoblast Shn3 3'UTR firefly luciferase, 24 h; inhibition, % at 12.5 µM; hit rate 0.52% among 360,000;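 active = mean inhibition of at least 75% with every replicate also reaching 75%; inconclusive = mean inhibition at least 75% but some replicate below; inactive = mean inhibition below 75%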;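 note: 0% = median of neutral control wells and 100% = pilot-screen positive control compound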
The depositor's hits bear a star; ? = inconclusive; . = no result given; ! = not confirmed by another sample.

SMILES	aSyn UTR inh	MITF TRPM1 inh	LMP1 NFkB inh	PAX8 inh HTS	Shn3 inh set2
CCOC(=O)c1[nH]cnc1N=Nc1c(O)ccc2ccccc12	91*	.	47*	23	80
CCOC(=O)COc1ccccc1/C=C\[N+](=O)[O-]	-9	97*	15	.	97*
C[C@@H]1CN([C@@H](C)CO)C(=O)c2cc(C#CCN(C)C)cnc2O[C@@H]1CN(C)C(=O)Cc1ccncc1	.	.	.	-6	.
CCCCCN1C=CC(=C2C(=O)c3ccccc3C2=O)C=C1	113*	99*	76*	99*	93*
COc1ccc(CN(CCC(c2ccccc2)c2ccc(OC(C)C)cc2)C(=O)CCl)cc1OC (stereo not drawn)	-10	106*	1	5	0
Cc1ccc(-c2nc3ncccc3o2)cc1NC(=O)c1cccs1	-5	-3	9	11	-18
Cc1ccc(C2(C)NC(=O)N(CC(=O)Nc3nc(-c4ccccn4)cs3)C2=O)cc1 (stereo not drawn)	80*	25	24	16	63
Cn1c(CCN2CCN(c3ccccn3)CC2)nc2cc(NC(=O)COc3ccccc3)ccc21	-5	13	14	66*	5
COc1ccccc1NC(=O)N1CCC(c2nc3cc(C)c(C)cc3[nH]2)CC1	74*	29	15	29	9
Cc1ccc(S(=O)(=O)NC2CCSC2=O)cc1C (stereo not drawn)	.	12	69*	-4	-5
COc1ccc2c3c([nH]c2c1)[C@H](CO)N(C(=O)Nc1cccc(F)c1)CC31CCN(S(=O)(=O)c2cccc(C)c2)CC1	.	.	.	106*	.
CCCc1ccc(C(=O)CCC(=O)O)cc1	-20	-17	5	.	-16
O=C(Nc1cccc(Cl)c1)Nc1cccc(C(=O)O)c1	55	30	43*	14	22
CC(NC(=O)CSc1n[nH]c(N)n1)c1ccccc1 (stereo not drawn)	-11	9	-5	5	2
Cc1ccc(NC(=O)c2ccccc2)cc1C	.	-19	-7	-50	-25
Cn1nc(C2CC2)cc1NC(=O)CC(CC(=O)O)c1ccccc1 (stereo not drawn)	-24	.	.	20	1
Cc1cc(C)c(NC(=O)CSc2nnc(SCC(=O)Nc3c(C)cc(C)cc3C)n2N)c(C)c1	15	-1	10	.	-5
CCCNC(=O)Nc1ccccc1SC	-33	14	3	4	-20
COc1ccc(-c2nc(-c3ccncc3)no2)c(OC)c1	14	-7	-10	-43	1
O=C(CCn1c(=O)oc2ccccc21)Nc1nc2ccccc2s1	-4	-21	-4	0	-15
COC(=O)Nc1ccc(S(=O)(=O)N2CCCc3ccccc32)cc1	84*	7	16	.	-1
CN(C)C(=O)c1ccc(-c2ccc(C3[C@@H]4CN(Cc5ccc6c(c5)OCO6)C[C@H]3N4)cc2)cc1 (stereo partly drawn)	.	.	.	14	.
CC(=O)c1cccc(NC(=O)Nc2ccc(C(=O)N3CCOCC3)cc2)c1	6	-2	49*	.	1
C[C@H]1CN([C@@H](C)CO)S(=O)(=O)c2ccc(/C=C/c3ccccc3)cc2O[C@H]1CN(C)C(=O)NC1CCCCC1	.	.	8	70*!	-12
CCCCCCC[N+](CC)(CC)CCCCc1ccc(Cl)cc1	.	76*	17	87*	?
SMILES	aSyn UTR inh	MITF TRPM1 inh	LMP1 NFkB inh	PAX8 inh HTS	Shn3 inh set2
CC(Sc1nc2ccccc2c(=O)n1C)C(=O)Nc1ccc2c(c1)OCCO2 (stereo not drawn)	.	19	8	12	86*
C[C@H]1CN([C@@H](C)CO)C(=O)c2cccc(NC(=O)Nc3ccc4c(c3)OCO4)c2O[C@@H]1CN(C)Cc1ccc(C(F)(F)F)cc1	.	.	.	6	.
O=c1c(Cl)c(Cl)cnn1Cc1ccc(F)cc1	-57	81*	-9	55	-3
CCN(CC)S(=O)(=O)c1ccc(NC(=O)CNC2CCCCC2)cc1	13	-10	4	21	7
COc1ccc(N(C(=O)CNC(=O)c2cccs2)C(C(=O)NCC2CCCO2)c2ccccc2)c(OC)c1 (stereo not drawn)	13	12	0	-1	5
Cc1ccc(Nc2nc3c(c(=O)[nH]2)CCCC3)cc1	-143	-34	-9	.	-31
COC(=O)c1c(NC(=O)c2ccc(OC(C)C)cc2)sc2c1CC(C)(C)NC2(C)C	103*	7	-63	-5	12
C[C@H]1CN([C@@H](C)CO)C(=O)Cc2cc(NC(=O)Nc3ccc(C(F)(F)F)cc3)ccc2O[C@H]1CN(C)Cc1ccncc1	.	.	.	33	.
Oc1ccc(CNc2ccccc2)c2cccnc12	21	54	-15	.	66
CCOc1ccc(OCC)c(S(=O)(=O)NNC(=O)c2c(C)nc3ccccn23)c1	-8	-2	4	86*	-9
O=S(=O)(c1cc(F)ccc1F)N1CCC2(CC1)OCCO2	6	-1	-2	9	8
CC(C)c1ccc(NC(=O)COc2nncc3ccccc23)cc1	-13	-4	-7	-29	-38
CCCOc1ccc(C(=O)OCC(=O)NCCc2ccc(OCC)c(OCC)c2)cc1OC	18	7	10	0	-5
CCCS(=O)(=O)c1ncc(Cl)c(C(=O)Nc2ccc(S(=O)(=O)Nc3ncccn3)cc2)n1	16	5	1	10	1
CCCCNc1nc(Cl)nc(Nc2ccc(C)cc2)n1	-47	.	.	-32	-27
COc1ccc(/C=C2/Sc3ccc(C(=O)NCCN4CCCCCC4)cc3NC2=O)cc1	45	95*	-1	9	53
CCCN1CCN(CCCNC(=O)c2cc3c(s2)-c2c(C)cccc2OC3)CC1	8	-46	1	0	-20
CC(Sc1ncnc2ccccc12)C(=O)Nc1ccc2c(c1)OCCO2 (stereo not drawn)	-19	2	3	63*	29
NNC(=O)CCc1nc2ccc(O)cc2[nH]1	-2	-24	-4	1	-10
O=C(OCn1ncc(Cl)c(Cl)c1=O)c1ccc(F)cc1	-22	.	.	.	.
CSCC[C@H](N)C(=O)NC[C@H]1CC[C@H](C(=O)N[C@@H](Cc2ccccc2)C(=O)O)CC1	13	-26	.	8	18
CCN1C(=O)N[C@@H](CCc2ccccc2)[C@H](C(C)=O)[C@H]1C	-10	-9	58*	-2	-26
O=C(Nc1ccc(C(=O)N2CCOCC2)cc1)C1CCC1	.	5	11	-11	9
